Experimental findings from PubChem BioAssay are described below.

Each structure is given as a SMILES string. Calls of active or inactive are those of the source. No rule for the calls is given here.

The target in the test is Pantothenate synthetase (Mycobacterium tuberculosis (strain ATCC 25618 / H37Rv)) (UniProt P9WIL5). As to the kind of experiment: Recombinant Mtb pantothenate synthetase (PanC) inhibitors, coupled enzyme, confirmatory (AID 375).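 Also: 0% = full reaction with vehicle and 100% = no enzyme background.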 The note with it: coupled enzyme assay; at 10 µM, hits give high values.
Sequence of Pantothenate synthetase (Mycobacterium tuberculosis (strain ATCC 25618 / H37Rv)) (P9WIL5 whole entry, looked up): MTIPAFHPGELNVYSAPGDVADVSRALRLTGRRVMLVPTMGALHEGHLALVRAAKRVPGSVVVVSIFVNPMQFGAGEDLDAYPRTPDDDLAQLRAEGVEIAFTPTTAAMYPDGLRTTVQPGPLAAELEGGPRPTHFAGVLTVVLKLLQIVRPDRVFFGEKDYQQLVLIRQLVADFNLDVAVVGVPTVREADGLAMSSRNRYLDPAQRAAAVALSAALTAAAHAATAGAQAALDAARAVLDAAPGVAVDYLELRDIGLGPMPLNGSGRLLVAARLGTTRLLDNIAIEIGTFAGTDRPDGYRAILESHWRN
As a reminder, the inhibition is the change of the read-out against control, counted positive when it falls. For `CC(NC(=O)Nc1nccs1)(C(F)(F)F)C(F)(F)F`, the inhibition was 5% (inactive). Next, `CCOC(=O)C1=C(c2ccccc2)N2CCS(=O)(=O)N=C2S1`: 0% (inactive); `CC(=O)Nc1ccc(S(=O)(=O)N2CCN=C2C)cc1`: 3% (inactive). The figure for `CCN1CCCC1CNC(=O)CS(=O)(=O)Cc1nc(-c2ccccc2C)oc1C` (stereo not given) is 0% (inactive); for `C=C(C)Cn1c(SCC)nc2ccccc2c1=O` it is 4% (inactive); for `CCC1CCCCN1S(=O)(=O)c1ccc(C(=O)Nc2nnc(-c3ccccc3Cl)o2)cc1` (stereo not given) it is 4% (inactive).

Regarding `Cn1c(N2CCC(C(N)=O)CC2)nc2c1c(=O)n(Cc1ccc(Br)cc1)c(=O)n2C`, the inhibition is 0% (inactive). The figure for `COc1ccc(S(=O)(=O)Nc2ccc(S(=O)(=O)N3CCCCC3)cc2)cc1OC` is 0% (inactive); for `COc1ccccc1N(CC(=O)NCc1ccccn1)S(C)(=O)=O` it is 0% (inactive); for `COc1cccc(OCc2nnc(SCC(=O)OCc3ccccc3)o2)c1` it is 0% (inactive).

For `O=C(Nc1cc(C(F)(F)F)ccc1N1CCCC1)c1ccc2c(c1)OCO2`, the inhibition is 2% (inactive).

For `COc1ccc(C(=O)NCC(=O)NC2=NCCS2)cc1`, the inhibition is 0% (inactive). Next, `Brc1ccc(-c2cn3cccnc3n2)cc1`: 0% (inactive); `Cc1nc2ccccc2c(=O)n1/N=C/c1ccncc1`: 3% (inactive); `COc1cc(C(=O)N2CCN(C(=O)CC(C)C)CC2)cc(OC)c1OC`: 0% (inactive). The figure for `Cc1c(NC(=O)C(C)Oc2ncnc3ccccc23)c(=O)n(-c2ccccc2)n1C` (stereo not given) is 0% (inactive); for `O=C(O)CCCC(=O)Nc1nc(-c2ccc(F)cc2)cs1` it is 0% (inactive). The figure for `COc1ccc(-c2c(=O)n(OCc3ccccn3)c3ccccc3[n+]2[O-])cc1OC` is 3% (inactive); for `C=CCn1c(SCC(=O)Nc2ccc3c(c2)OCO3)nc2ccccc2c1=O` it is 2% (inactive). Consider `C1=CC2CC1CC2CN1CCN(c2ccccc2)CC1` (stereo not given), for which the inhibition was 5% (inactive).

As to `COc1ccc(OC)c(S(=O)(=O)N2CCC(C(=O)NCc3ccccc3OC)CC2)c1`, the inhibition is 0% (inactive).

Turning to `O=C(Nc1ccccc1C(=O)NCC1CCCO1)c1ccco1` (stereo not given), the inhibition was 1% (inactive). Next, `O=C1CC(Cc2ccccc2)C(=O)N1CCc1ccc2c(c1)OCO2` (stereo not given): 3% (inactive); `COc1ccc(C2CC(=O)C3=C(C2)Nc2ccccc2N(C(=O)C2CC2)C3c2cccnc2)cc1OC` (stereo not given): 8% (inactive). The figure for `Cc1ccc(S(=O)(=O)NCC(=O)OCN2C(=O)c3ccccc3C2=O)cc1` is 4% (inactive). For the compound `Cc1ccc2c(c1)c1c3n2CC(=C2C(=O)OC(C)(C)OC2=O)NC3CCC1` (stereo not given), the inhibition was 6% (inactive). Next, `COc1ccc(-n2c(Cc3cccn3C)nnc2SCC(=O)Nc2cccc(C)c2C)cc1`: 0% (inactive); `CCCS(=O)(=O)NCCc1cc2cc(C)c(C)cc2[nH]c1=O`: 0% (inactive); `O=C1CN=C(Nc2cccc(C(F)(F)F)c2)N1C1CCCC1`: 0% (inactive). Next, `CC(C)CCNC(=O)NC(=O)CSc1nnc(COc2ccccc2Cl)o1`: 7% (inactive); `Cn1c(Cl)nc2ccccc21`: 0% (inactive). For the compound `O=C(C1CCCN(S(=O)(=O)c2cccc3nonc23)C1)N1CCC(Cc2ccccc2)CC1` (stereo not given), the inhibition is 3% (inactive).

Take `O=C1CC(N2CCOCC2)C(=O)N1c1ccc2c(c1)OCO2` (stereo not given): the inhibition is 1% (inactive).

Take `C(=C\c1ccccc1)/CN1CCN(C(c2ccccc2)c2ccccc2)CC1`: the inhibition is 0% (inactive).

As for `Cn1c(CCCNC(=O)c2ccccc2)nc2ccccc21`, the inhibition is 2% (inactive).

For the compound `COc1ccccc1C(=O)N1CCN=C1SCc1cccnc1`, the inhibition was 0% (inactive).

With `CCOc1cc(C(=O)N2CCN(c3ccccc3)CC2)cc(OCC)c1OCC`, the inhibition is 3% (inactive). Next, `CCC(C)NC(=O)c1ccccc1NC(=O)C(C)N(c1ccccc1)S(C)(=O)=O` (stereo not given): 0% (inactive). Next, `Cc1noc(C)c1CSc1nc2ccccc2s1`: 2% (inactive). Next, `COc1ccc(OC)c(NC(=O)CSc2nnc(-c3ccco3)n2-c2ccccc2)c1`: 0% (inactive).
